In the supplement of paper PMC11383364:

Test system: SUM149
Assay: percent difference in area under dose-response curve of relative cell number, RPMI vs HPLM; higher = drug relatively more effective in HPLM than RPMI (negative = less effective in HPLM)
Conditions: treatment time: 72 h; dose range: 10-point, 1 nM to 20 µM; media compared: RPMI vs HPLM

Structure (SMILES) | percent difference in area under dose-response curve [%]
Cc1cnc(-c2ccccc2C(C)C)nc1NCc1ccc(-n2ccnn2)cc1 | -3.5
O=C(CCCCCCCn1cc(-c2cccnc2)nn1)Nc1ccccc1-c1ccccc1 | 0.587
Cc1ccccc1C(C(=O)NC1CCCC1)N(C(=O)Cn1cnc2ccccc21)c1cccc(F)c1 (stereo not drawn) | -1.67
Cc1cccc(Nc2nc(-c3ccncc3)cs2)c1 | -3.22
Oc1ccc(Nc2nc(-c3ccc(Cl)cc3)cs2)cc1 | 6.02
COc1cc2ncnc(Nc3ccc(F)c(Cl)c3)c2cc1NC(=O)/C=C/CN1CCCCC1 [Dacomitinib] | -9.71
COc1ccc(S(=O)(=O)Nc2cccnc2Nc2ccc(O)cc2)cc1 | -6.35
Cc1ccc([C@@H]2O[C@H](CO)[C@@H](O)[C@H](O)[C@H]2O)cc1Cc1ccc(-c2ccc(F)cc2)s1 [Canagliflozin] | -4.56
